From PubChem BioAssay AID493168 (National Center for Advancing Translational Sciences (NCATS), 2011)
Results filed as inconclusive are left out. A call without a number means that no potency is given here. The source made the active and inactive calls. The call rests on the fitted dose curve; in most records, active means well fitted inhibition curve with a large enough effect; inconclusive means small, poorly fitted or top-dose-only effect, or effect the other way; inactive means flat fitted curve, though single readings scatter.

Target: Ubiquitin carboxyl-terminal hydrolase 2 (Homo sapiens) (UniProt O75604)
Experiment: Confirmation Assay for Inhibitors of Ubiquitin-specific Protease USP2a Using CHOP2 as the Reporter; further: nearly all actives have a fitted effect of over 55% in size
Details: USP2 core, Ub-CHOP2 coupled reporter fluorescence; series mostly up to 38.3 µM
In short: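 USP2 core (10 nM final) was preincubated with compound for 30 min at RT in Tris-HCl pH 8.0, CaCl2, beta-mercaptoethanol, CHAPS. Ub-CHOP2 and reporter substrate (25 nM final each) were added, and fluorescence (Ex 485/Em 531 nm) was read after 60 min.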
Potency means the concentration at half of the fitted maximal effect.

Sequence of Ubiquitin carboxyl-terminal hydrolase 2 (Homo sapiens) (O75604 whole entry, looked up): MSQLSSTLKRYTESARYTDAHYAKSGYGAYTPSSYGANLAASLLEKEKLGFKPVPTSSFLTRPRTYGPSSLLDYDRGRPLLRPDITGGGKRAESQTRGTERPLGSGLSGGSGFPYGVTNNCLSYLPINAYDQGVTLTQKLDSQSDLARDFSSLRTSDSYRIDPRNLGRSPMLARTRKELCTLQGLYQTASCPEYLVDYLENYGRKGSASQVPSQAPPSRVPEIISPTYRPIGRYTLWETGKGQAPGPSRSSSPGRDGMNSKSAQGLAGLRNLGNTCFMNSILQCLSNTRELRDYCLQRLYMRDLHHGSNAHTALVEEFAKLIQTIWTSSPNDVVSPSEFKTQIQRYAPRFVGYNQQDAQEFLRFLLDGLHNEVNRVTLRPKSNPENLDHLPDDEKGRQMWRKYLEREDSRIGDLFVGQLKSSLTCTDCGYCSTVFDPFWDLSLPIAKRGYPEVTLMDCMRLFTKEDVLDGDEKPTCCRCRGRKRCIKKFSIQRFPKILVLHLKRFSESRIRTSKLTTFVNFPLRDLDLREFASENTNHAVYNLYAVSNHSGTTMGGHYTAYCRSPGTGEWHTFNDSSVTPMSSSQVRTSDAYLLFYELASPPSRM

Structure (SMILES) | Potency
Nn1c(Nc2ccccc2)nc2ccccc2c1=O | inactive
COc1ccc(-c2noc(CSc3nnc(Cc4ccccc4)n3-c3ccc(Cl)cc3)n2)cc1 | inactive
CC(=O)Nc1cc[n+](CC(=O)c2ccc(Cl)cc2)cc1 | inactive
CC(=O)c1c(N2CCCC2)[nH]c(-c2ccccc2)nc1=S | inactive
O=C1/C(=C/C=C/c2ccco2)SC(=S)N1NS(=O)(=O)c1ccccc1 | 8.26 µM (active)
CC(OC(=O)CN(C)S(=O)(=O)c1ccc(Cl)cc1)C(=O)Nc1ccc(N2CCOCC2)cc1 (stereo not given) | inactive
Nc1ccc(C2=Nc3cccc4cccc(c34)N2)cc1 | inactive
O=C(CC(C(=O)O)C1CCCO1)NCCc1ccc2c(c1)OCO2 (stereo not given) | inactive
O=C(CSc1ccc(Br)c2cccc(Cl)c12)Nc1ccc(S(=O)(=O)Nc2nccs2)cc1 | 9.27 µM (active)
CCOC(=O)C(=O)Nc1nc(-c2ccc3c(c2)CCN3C(=O)C2CC2)c(C)s1 | inactive
Cc1cc(C)c2c(N=CN(C)C)c(C(=O)N3CCN(c4ncccn4)CC3)sc2n1 | inactive
O=C(NCCC1=CCCCC1)C1CCCN(S(=O)(=O)c2cnc[nH]2)C1 (stereo not given) | inactive
Cc1ccc(NC(=O)CSc2nc(O)cc(=O)n2-c2ccc(C)cc2)cc1 | inactive
COC(=O)N/N=C\c1cc(Br)ccc1OCc1ccccc1 | inactive
N#C/C(=C\c1ccc(O)c(O)c1)C(=O)Nc1cccc2ncccc12 | 18.5 µM (active)
COC(=O)c1cc2sc(Cl)cc2n1Cc1nc(-c2ccccc2)oc1C | inactive
O=C(CSc1nnnn1-c1ccc(F)cc1)c1ccc(O)c(O)c1 | inactive
C#CCOCCOCCOCCNc1nc(N2CCN(C(=O)CCCCCCCCCCNC(=O)Cn3cc(CCCCCN)nn3)CC2)nc(N2CCN(C(=O)CCCCCCCCCCNC(=O)Cn3cc(CCCCCN)nn3)CC2)n1 | 10.4 µM (active)
O=c1cc2oc3cc(O)c(O)cc3c(-c3ccccc3[N+](=O)[O-])c-2cc1O | 18.5 µM (active)
CCOc1ccccc1N(CC(=O)NC(C)(C)C)C(=O)c1ccc(CN2CCOCC2)o1 | inactive

Structure (SMILES) | Potency
Cc1ccc(N2CCN(C(=O)CCc3nc4ccccc4[nH]3)CC2)c(C)c1 | inactive
O=C(OCC(=O)N1CCCCC1)c1cc2ccccc2cc1O | inactive
O=C(CSc1ncn[nH]1)Nc1ccc(Br)cc1F | inactive
O=c1cc(CO)oc(CN2CCN(Cc3ccccc3)CC2)c1O | inactive
COCCCNCCCOc1ccc(C)cc1Br | inactive
O=C(COC(=O)c1ccc(NS(=O)(=O)c2cccs2)cc1)Nc1nc2c(F)c(F)c(F)cc2s1 | 6.56 µM (active)
O=S(=O)(c1cc(Cl)ccc1Cl)N1CCNCC1 | inactive
COc1cc2cc(CN(CCN3CCCC3)C(=O)Nc3ccc(F)cc3)c(=O)[nH]c2cc1OC | inactive
CN1CCN(S(=O)(=O)c2ccc(N3CCN(S(=O)(=O)/C=C/c4ccccc4)CC3)nc2)CC1 | inactive
NC(=O)CC(NC(=O)Cc1ccc(Br)cc1)c1ccc(N2CCC(Cc3ccccc3)CC2)c([N+](=O)[O-])c1 (stereo not given) | inactive
C#CCOCCOCCOCCNc1nc(N2CCN(C(=O)CCCCCCCCCCNC(=O)[C@H]([C@@H](C)CC)n3cc(CCCCCN)nn3)CC2)nc(N2CCN(C(=O)CCCCCCCCCCNC(=O)[C@H]([C@@H](C)CC)n3cc(CCCCN=C(N)N)nn3)CC2)n1 | 6.56 µM (active)
CC1Cc2ccccc2N1C(=O)Cn1c(=O)oc2cc(S(=O)(=O)NC3CCCC3)ccc21 (stereo not given) | inactive
O=C(CN1CCOCC1)Nc1ccc(C2CCCCC2)cc1 | inactive
Cc1ccccc1OCCn1nc(C(=O)O)c2ccccc2c1=O | inactive
CCOC(=O)N1CCN(C(=O)CN(c2cccc(C)c2)S(=O)(=O)c2ccccc2)CC1 | inactive
CCOC(=O)C1=CN(Cc2cccc(F)c2)S(=O)(=O)NC1c1ccc(Br)cc1F (stereo not given) | inactive
O=C(O)C1Nc2c(O)cc(Cl)c([N+](=O)[O-])c2C2C=CCC12 (stereo not given) | 9.27 µM (active)
O=C(Cn1nc(-c2cccs2)ccc1=O)Nc1ccc(Br)cc1 | inactive
CCOC(=O)CN1C(=O)S/C(=C/c2ccc(O)c([N+](=O)[O-])c2)C1=O | inactive
CC1CCCC(NC(=O)C2N(CCCN3CCCC3)C(=O)C3C(C(=O)Nc4ccc(Cl)cc4)C4C=CC32O4)C1C (stereo not given) | inactive
